Where a name gives a salt, the structure may show the parent alone.
tested on: Pseudogymnoascus destructans 20631-21; assay: growth activity index (DuctApe, 0 = no growth, 9 = maximal growth) (index 0-9); higher = more fungal growth (less inhibition), active = 0 or less; extreme values may be limits of the assay; conditions: concentration level (1-4, increasing; Biolog proprietary): 1; temperature: 13 °C; YPD
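Further: biolog Phenotype Microarray plates PM21–25, OD595 followed daily over 11 days, growth curves converted to index, mean of two independent experiments.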

| SMILES | growth activity index |
| --- | --- |
| O=[Si](O)O [Sodium metasilicate] (Biolog plate: PM24) | 4.33 (inactive) |
| [Na+].[O]=[V](=[O])[O-] [Sodium metavanadate] (Biolog plate: PM22) | 5 (inactive) |
| CN(C)[C@@H]1C(O)=C(C(N)=O)C(=O)[C@@]2(O)C(O)=C3C(=O)c4c(O)ccc(Cl)c4[C@@](C)(O)[C@H]3C[C@@H]12 [Chlortetracycline] (Biolog plate: PM24) | 5.67 (inactive) |
| [Cl][Pd][Cl] [Palladium(II) Chloride] (Biolog plate: PM25) | 4.33 (inactive) |
| O=c1cn[nH]c(=O)[nH]1 [6-Azauracil] (Biolog plate: PM24) | 4.67 (inactive) |
| O.O.O.O.O.O.[Cl-].[Cl-].[Mg+2] [Magnesium chloride] (Biolog plate: PM21) | 4 (inactive) |
| [Cl][Cu][Cl] [Cupric chloride] (Biolog plate: PM23) | 4.33 (inactive) |
| [I-].[K+] [Potassium iodide] (Biolog plate: PM22) | 0 (active) |
| CN(C)C(=O)/N=N/C(=O)N(C)C [Diamide] (Biolog plate: PM21) | 5.75 (inactive) |
| NC(N)=O [Urea hydrogen peroxide] (Biolog plate: PM22) | 4.67 (inactive) |
| [F-].[Na+] [Sodium Fluoride] (Biolog plate: PM24) | 4.33 (inactive) |

same assay, conditions: concentration level (1-4, increasing; Biolog proprietary): 2; temperature: 13 °C; YPD

| SMILES | growth activity index |
| --- | --- |
| CC(=O)OCC1=C(C(=O)O)N2C(=O)[C@@H](NC(=O)Cc3cccs3)[C@H]2SC1 [Cephalotin] (Biolog plate: PM22) | 5 (inactive) |
| O=C([O-])c1ccccc1.[Na+] [Sodium Benzoate] (Biolog plate: PM24) | 5 (inactive) |
| C[C@H]1c2cccc(O)c2C(=O)C2=C(O)[C@]3(O)C(=O)C(C(N)=O)=C(O)[C@@H](N(C)C)[C@@H]3[C@@H](O)[C@@H]21 [Doxycycline] (Biolog plate: PM23) | 5 (inactive) |
| O.O=S(=O)([O-])[O-].O=S(=O)([O-])[O-].O=S(=O)([O-])[O-].[Al+3].[Al+3] [Aluminum sulfate] (Biolog plate: PM24) | 4 (inactive) |
| CN(C)CCC=C1c2ccccc2CCc2ccccc21 [Amitriptyline] (Biolog plate: PM25) | 0 (active) |
| NCCSCC(N)C(=O)O (stereo unspecified) [Thialysine] (Biolog plate: PM24) | 4 (inactive) |
| O=S(O)(O)=S [Sodium Thiosulfate] (Biolog plate: PM23) | 4.33 (inactive) |
| O=S(=O)([O-])[O-].[Cu+2] [Copper (II) sulfate] (Biolog plate: PM21) | 6 (inactive) |
| Nc1[nH]c(=O)ncc1F [5-Fluorocytosine] (Biolog plate: PM25) | 4 (inactive) |
| O=C([O-])CC(O)(CC(=O)[O-])C(=O)[O-].[Na+].[Na+].[Na+] [Citric acid Trisodium Salt] (Biolog plate: PM25) | 4.67 (inactive) |
| CC(C)Cc1ccc(C(C)C(=O)O)cc1 (stereo unspecified) [Ibuprofen] (Biolog plate: PM25) | 4.67 (inactive) |
| CSc1ccc2c(c1)N(CCC1CCCCN1C)c1ccccc1S2 (stereo unspecified) [Thioridazine] (Biolog plate: PM24) | 1.33 (inactive) |
| NC(CO)C(=O)NO (racemic) [DL-Serine hydroxamate] (Biolog plate: PM22) | 4 (inactive) |
| O=C([O-])c1ccccc1O.[Na+] [Sodium Salicylate] (Biolog plate: PM25) | 3.33 (inactive) |
| O=C(O)C(O)C(O)C(=O)O (stereo unspecified) [Tartaric acid] (Biolog plate: PM25) | 2 (inactive) |
| N=C(N)N [Guanidine hydrochloride] (Biolog plate: PM21) | 5 (inactive) |
| COc1ccc2cc3[n+](cc2c1OC)CCc1cc2c(cc1-3)OCO2 [Berberine Chloride] (Biolog plate: PM24) | 4.67 (inactive) |
| NC[C@H]1O[C@H](O[C@H]2[C@H](O)[C@@H](O[C@H]3O[C@H](CO)[C@@H](O)[C@H](N)[C@H]3O)[C@H](N)C[C@@H]2N)[C@H](O)[C@@H](O)[C@@H]1O [Kanamycin] (Biolog plate: PM25) | 5 (inactive) |
| Nc1c2ccccc2nc2ccccc12 [9-Aminoacridine] (Biolog plate: PM24) | 5.33 (inactive) |
| O=NO [Sodium Nitrite] (Biolog plate: PM23) | 2.67 (inactive) |

| SMILES | growth activity index |
| --- | --- |
| CCCCCCCC(=O)[O-].[Na+] [Sodium Caprylate] (Biolog plate: PM23) | 3.33 (inactive) |
| c1ccc(-c2ccccn2)nc1 [2,2`-Dipyridyl] (Biolog plate: PM21) | 5 (inactive) |
| O=C(O)CCC(=O)O [Succinic acid] (Biolog plate: PM25) | 3.33 (inactive) |
| O=C(O)/C=C/C(=O)O [Fumaric acid] (Biolog plate: PM25) | 4 (inactive) |
| O=C(O)/C=C/c1ccccc1 [Cinnamic acid] (Biolog plate: PM25) | 4.67 (inactive) |
| CN1CCN(CCCN2c3ccccc3Sc3ccc(C(F)(F)F)cc32)CC1 [Trifluoperazine] (Biolog plate: PM21) | 0.25 (inactive) |
| OB(O)O [Boric acid] (Biolog plate: PM22) | 0.333 (inactive) |
| [Cl-].[Li+] [Lithium chloride] (Biolog plate: PM22) | 0 (active) |
| C[C@@H]1[C@H](O)[C@@H](C)/C=C/C=C/C=C/C=C/C=C/C=C/C=C/[C@H](O[C@@H]2O[C@H](C)[C@@H](O)[C@H](N)[C@@H]2O)C[C@@H]2O[C@](O)(C[C@@H](O)C[C@@H](O)[C@H](O)CC[C@@H](O)C[C@@H](O)CC(=O)O[C@H]1C)C[C@H](O)[C@H]2C(=O)O [Amphotericin B] (Biolog plate: PM24) | 1.33 (inactive) |
| O=[Si](O)O [Sodium metasilicate] (Biolog plate: PM24) | 2.67 (inactive) |
| [Na+].[O]=[V](=[O])[O-] [Sodium metavanadate] (Biolog plate: PM22) | 4.33 (inactive) |
| CN(C)[C@@H]1C(O)=C(C(N)=O)C(=O)[C@@]2(O)C(O)=C3C(=O)c4c(O)ccc(Cl)c4[C@@](C)(O)[C@H]3C[C@@H]12 [Chlortetracycline] (Biolog plate: PM24) | 4.33 (inactive) |
| [Cl][Pd][Cl] [Palladium(II) Chloride] (Biolog plate: PM25) | 4 (inactive) |
| O=c1cn[nH]c(=O)[nH]1 [6-Azauracil] (Biolog plate: PM24) | 4 (inactive) |
| O.O.O.O.O.O.[Cl-].[Cl-].[Mg+2] [Magnesium chloride] (Biolog plate: PM21) | 4 (inactive) |
| [Cl][Cu][Cl] [Cupric chloride] (Biolog plate: PM23) | 5.33 (inactive) |
| [I-].[K+] [Potassium iodide] (Biolog plate: PM22) | 0 (active) |
| CN(C)C(=O)/N=N/C(=O)N(C)C [Diamide] (Biolog plate: PM21) | 5 (inactive) |
| NC(N)=O [Urea hydrogen peroxide] (Biolog plate: PM22) | 4 (inactive) |
| [F-].[Na+] [Sodium Fluoride] (Biolog plate: PM24) | 4.67 (inactive) |

Reference: the supplement of paper PMC6124720
